Data from the supplement of paper PMC4466140.

Experiments:
Assay in all cases: SPOT peptide array binding signal intensity (averaged, normalized) (arbitrary units (background-subtracted, floor 0; scale differs between SH3 domains)); higher = stronger binding of the SH3 domain to the peptide
[1] = target: AgAbp1
How it was run: (§1)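 Four yeast species supplied the SH3 domains, which were expressed as GST fusions in E. coli BL21(DE3) and purified on glutathione Sepharose. Incubation with cellulose membranes carrying synthetic 15-mer peptides, cysteines exchanged for serines, ran overnight at 4°C at 10 μg/ml in TBS-based blocking buffer. Binding signal is reported as normalized, background-subtracted spot intensity averaged over replicates, in arbitrary units not shared between domains.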

[2] = target: AgBbc1
How it was run: as §1

[3] = target: AgBem1-D1
How it was run: as §1

[4] = target: AgBzz1-D1
How it was run: as §1

[5] = target: AgBzz1-D2
How it was run: as §1

[6] = target: AgCyk3
How it was run: as §1

[7] = target: AgFus1
How it was run: as §1

[8] = target: AgHof1
How it was run: as §1

[9] = target: AgHse1
How it was run: as §1

[10] = target: AgLsb1
How it was run: as §1

[11] = target: AgLsb4
How it was run: as §1

[12] = target: AgMyo5
How it was run: as §1

[13] = target: AgNbp2
How it was run: as §1

[14] = target: AgRvs167
How it was run: as §1

[15] = target: AgSho1
How it was run: as §1

[16] = target: AgSla1-D1-D2
How it was run: as §1

[17] = target: AgSla1-D3
How it was run: as §1

[18] = target: CaAbp1-D1
How it was run: as §1

[19] = target: CaAbp1-D2
How it was run: as §1

[20] = target: CaBbc1
How it was run: as §1

[21] = target: CaBem1-D1
How it was run: as §1

[22] = target: CaBzz1-D1
How it was run: as §1

[23] = target: CaBzz1-D2
How it was run: as §1

[24] = target: CaCyk3
How it was run: as §1

[25] = target: CaFus1
How it was run: as §1

[26] = target: CaHof1
How it was run: as §1

[27] = target: CaHse1
How it was run: as §1

[28] = target: CaLsb1
How it was run: as §1

[29] = target: CaLsb4
How it was run: as §1

[30] = target: CaMyo5
How it was run: as §1

[31] = target: CaNbp2
How it was run: as §1

[32] = target: CaRvs167
How it was run: as §1

[33] = target: CaRvs167-3
How it was run: as §1

[34] = target: CaSho1
How it was run: as §1

[35] = target: CaSla1-D1-D2
How it was run: as §1

[36] = target: CaSla1-D3
How it was run: as §1

[37] = target: ScAbp1
How it was run: as §1

KWVRRPKLMTPLTFS
SPOT peptide array binding signal intensity [1]: 205 | SPOT peptide array binding signal intensity [2]: 73.5 | SPOT peptide array binding signal intensity [3]: 169 | SPOT peptide array binding signal intensity [4]: 25 | SPOT peptide array binding signal intensity [5]: 8 | SPOT peptide array binding signal intensity [6]: 3 | SPOT peptide array binding signal intensity [7]: 754 | SPOT peptide array binding signal intensity [8]: 110 | SPOT peptide array binding signal intensity [9]: 818 | SPOT peptide array binding signal intensity [10]: 495 | SPOT peptide array binding signal intensity [11]: 71 | SPOT peptide array binding signal intensity [12]: ≤ 0 | SPOT peptide array binding signal intensity [13]: 371 | SPOT peptide array binding signal intensity [14]: 8 | SPOT peptide array binding signal intensity [15]: 185 | SPOT peptide array binding signal intensity [16]: 275 | SPOT peptide array binding signal intensity [17]: 11.2 | SPOT peptide array binding signal intensity [18]: 498 | SPOT peptide array binding signal intensity [19]: 297 | SPOT peptide array binding signal intensity [20]: 192 | SPOT peptide array binding signal intensity [21]: 329 | SPOT peptide array binding signal intensity [22]: 164 | SPOT peptide array binding signal intensity [23]: 121 | SPOT peptide array binding signal intensity [24]: 45 | SPOT peptide array binding signal intensity [25]: 1360 | SPOT peptide array binding signal intensity [26]: 1.5 | SPOT peptide array binding signal intensity [27]: 180 | SPOT peptide array binding signal intensity [28]: 7 | SPOT peptide array binding signal intensity [29]: 346 | SPOT peptide array binding signal intensity [30]: 11.5 | SPOT peptide array binding signal intensity [31]: 757 | SPOT peptide array binding signal intensity [32]: 162 | SPOT peptide array binding signal intensity [33]: 27.8 | SPOT peptide array binding signal intensity [34]: 522 | SPOT peptide array binding signal intensity [35]: 623 | SPOT peptide array binding signal intensity [36]: 264 | SPOT peptide array binding signal intensity [37]: 103
